Laboratory results from PubChem BioAssay.
Active and inactive are the calls of the source. Unless noted, the rule behind the calls is not given here.

What was measured:
[1] = HepG2 liver cancer cell viability effects, profiling panel, resazurin fluorescence, 24 h, PK04 Diversity Set (AID 1172); settings: higher = more signal; note: test concentration not given here
[2] = basal S. cerevisiae growth modulation, no modifier, primary screen, OD600, strain BY4716, 24 h, basal condition (AID 1173); settings: OD600, 24 h, higher = more signal, called active from +8 up or from −8 down
[3] = MM1S myeloma cell viability, profiling panel, resazurin fluorescence, basal, 24 h, PK04 Diversity Set (AID 1174); settings: higher = more signal, called active from +8 up or from −8 down;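 note: MM1S multiple myeloma cell line; test concentration not given here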
[4] = target: Dihydroorotate dehydrogenase (quinone), mitochondrial (Plasmodium falciparum (isolate 3D7)) (UniProt Q08210); test: PfDHODH enzyme inhibitors, primary screen, biochemical, C-terminal His tag, absorbance 600 nm (AID 1175); settings: DCIP absorbance 600 nm, higher = more signal, called active from +8 up or from −8 down;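 note: recombinant parasite enzyme with a five histidine tag at its C terminus; test concentration not given here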
[5] = P. aeruginosa biofilm formation inhibitors, primary screen, strain PAO1, LB-PBS medium, absorbance 600 nm (AID 1176); note: test concentration not given here; settings: P. aeruginosa PAO1 growth/biofilm, A600, 12 h; higher = more signal
[6] = S. cerevisiae RM11-1a growth modifiers, primary screen, strain RM11-1a, OD600, basal, 24 h (AID 1177); settings: OD600, 24 h, higher = more signal, called active from +8 up or from −8 down;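 note: cultures grown under basal conditions with no added stressor; test concentration not given here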
[7] = E. coli acrAB mutant growth effects, primary screen, E. coli filamentation inducers, strain DRC39, OD650, 24 h (AID 1178); settings: higher = more signal, called active from +8 up or from −8 down;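 note: growth measured as culture turbidity by optical density at 650 nm; test concentration not given here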
[8] = E. coli acrAB mutant growth effects, primary screen, E. coli filamentation inducers, strain DRC39, OD650, 48 h (AID 1179);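 note: screen aims at cell division blockers that make cells filament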; settings: E. coli DRC39 delta-acrAB growth, higher = more signal, called active from +8 up or from −8 down
[9] = RPMI8226 myeloma cell viability, profiling panel, resazurin fluorescence, basal, 24 h, PK04 Diversity Set (AID 1180); settings: higher = more signal;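 note: RPMI8826 multiple myeloma cell line at 5000 cells per well; test concentration not given here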
[10] = target: E3 ubiquitin-protein ligase XIAP (Homo sapiens) (UniProt P98170); test: XIAP binders, primary screen, biophysical, small-molecule microarray, fluorescence 635 nm (AID 1181); settings: small-molecule microarray binding, higher = more signal;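 note: score merges 667 nm emission and signal to noise over triplicate slides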
Sequence of E3 ubiquitin-protein ligase XIAP (Homo sapiens) (P98170 whole entry, looked up): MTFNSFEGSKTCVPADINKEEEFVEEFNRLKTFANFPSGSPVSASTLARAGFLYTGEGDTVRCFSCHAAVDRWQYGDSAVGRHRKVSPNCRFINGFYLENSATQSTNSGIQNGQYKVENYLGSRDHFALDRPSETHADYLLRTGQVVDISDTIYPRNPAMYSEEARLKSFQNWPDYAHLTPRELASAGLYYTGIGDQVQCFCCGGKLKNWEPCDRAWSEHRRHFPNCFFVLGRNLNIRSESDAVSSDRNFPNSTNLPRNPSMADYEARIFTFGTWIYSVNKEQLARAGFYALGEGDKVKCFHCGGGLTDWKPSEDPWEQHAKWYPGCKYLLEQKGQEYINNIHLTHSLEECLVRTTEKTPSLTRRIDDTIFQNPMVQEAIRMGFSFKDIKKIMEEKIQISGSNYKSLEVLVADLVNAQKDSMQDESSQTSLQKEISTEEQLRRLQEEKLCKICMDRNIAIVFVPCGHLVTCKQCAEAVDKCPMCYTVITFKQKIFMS

Sequence of Dihydroorotate dehydrogenase (quinone), mitochondrial (Plasmodium falciparum (isolate 3D7)) (Q08210 whole entry, looked up): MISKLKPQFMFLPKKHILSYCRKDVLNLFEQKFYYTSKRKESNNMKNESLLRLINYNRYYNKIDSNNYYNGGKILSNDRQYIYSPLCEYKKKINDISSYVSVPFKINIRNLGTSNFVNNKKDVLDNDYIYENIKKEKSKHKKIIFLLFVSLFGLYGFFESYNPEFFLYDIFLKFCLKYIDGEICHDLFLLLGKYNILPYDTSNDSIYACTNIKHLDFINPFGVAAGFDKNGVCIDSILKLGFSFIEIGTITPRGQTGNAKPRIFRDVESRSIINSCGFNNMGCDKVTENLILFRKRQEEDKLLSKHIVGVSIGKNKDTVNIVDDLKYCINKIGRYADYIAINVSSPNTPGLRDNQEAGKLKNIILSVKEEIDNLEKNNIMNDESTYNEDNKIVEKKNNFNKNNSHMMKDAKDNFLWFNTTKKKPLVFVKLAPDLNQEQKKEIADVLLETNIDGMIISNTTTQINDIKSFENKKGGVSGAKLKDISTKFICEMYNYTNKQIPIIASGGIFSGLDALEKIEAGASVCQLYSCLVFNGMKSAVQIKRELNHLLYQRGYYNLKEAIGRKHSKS

Compound	z-score [1]	z-score [2]	z-score [3]	composite z-score [4]	z-score [5]	z-score [6]	z-score [7]	z-score [8]	z-score [9]	composite z-score [10]
CC1CC/C=C\[C@H]2OC34C=CCN(Cc5ccccc5)C(=O)[C@H]3N(C(CO)C(C)C)C(=O)[C@@H]4C2C(=O)O1 (stereo not given in full)	0.145	0.325 (inactive)	0.325 (inactive)	-0.841 (inactive)	0.205 (inactive)	0.558 (inactive)	0.426 (inactive)	0.523 (inactive)	0.775	-0.211
C=CCN1C(=O)[C@]2(CCC(=O)OC(C)(C)C)N=C(c3ccc(OCCCO)cc3)O[C@@H]2c2ccccc21	-1.11	-1.32 (inactive)	-3.44 (inactive)	-0.292 (inactive)	0.314 (inactive)	0.853 (inactive)	0.93 (inactive)	0.685 (inactive)	-6.48	-0.0387
CCOC(=O)C[C@H]1[C@H](OC(=O)Cc2ccc3c(c2)OCO3)[C@@H](NC(=O)C2CCCCC2)c2cc(OCCCO)ccc2N1C(=O)c1ccccc1	-0.215	0.149 (inactive)	0.327 (inactive)	0.108 (inactive)	0.407 (inactive)	0.0834 (inactive)	1.39 (inactive)	1.37 (inactive)	0.3	-0.173
COC(=O)[C@@]1(Cc2ccc(F)cc2)[C@H]2c3cc(C(=O)N4CCCC4)n(CCc4c[nH]c5ccccc45)c3C[C@H]2CN1C(=O)c1ccccc1	-1.03	1.74 (inactive)	-2.23 (inactive)	-0.106 (inactive)	0.343 (inactive)	0.0323 (inactive)	-1.4 (inactive)	-0.319 (inactive)	-2.94	-0.018
CC(=O)N1CC2(CC2)CC1c1ccccc1 (stereo not given)	-0.603	1.12 (inactive)	-1.89 (inactive)	-0.448 (inactive)	0.535 (inactive)	0.0303 (inactive)	-0.88 (inactive)	-0.206 (inactive)	-1.36	0.0116
C=C[C@@H](CO)N(Cc1ccc(OC)cc1)S(=O)(=O)c1ccc(Br)cc1	1.04	-5.71 (inactive)	-0.495 (inactive)	-2.32 (inactive)	-0.152 (inactive)	-1.99 (inactive)	1.66 (inactive)	1.88 (inactive)	-0.455	-0.434
O=C(Cc1ccccc1)[C@H]1C2C=CCCC(c3ccccc3)=C2CN1Cc1ccccc1 (stereo not given in full)	1.37	-2.98 (inactive)	0.806 (inactive)	-0.658 (inactive)	1.44 (inactive)	-0.546 (inactive)	1.64 (inactive)	1.29 (inactive)	1.08	-0.441
COc1cc2c(cc1O)C(C1CC1)N(C)CC2 (stereo not given)	0.0514	-0.391 (inactive)	0.509 (inactive)	-0.501 (inactive)	-0.572 (inactive)	-0.0321 (inactive)	0.115 (inactive)	0.0029 (inactive)	-0.0158	0.175
CC(=O)NCCCC[C@@H]1NC(=O)[C@@H]2C[C@H](C(=O)NCCCCCN)[C@H](c3ccc(O)cc3)N2C1=O	-0.714	-0.12 (inactive)	0.707 (inactive)	0.143 (inactive)	0.0094 (inactive)	-0.0659 (inactive)	-0.139 (inactive)	-0.515 (inactive)	0.0794	0.492
CO[C@H]1O[C@H](CO)[C@@H](OC(=O)Nc2ccc3c(c2)OCO3)[C@H](OC(=O)Nc2ccc3c(c2)OCO3)[C@@H]1OC(=O)Nc1ccc2c(c1)OCO2	-0.907	1.44 (inactive)	-0.309 (inactive)	-0.732 (inactive)	1.05 (inactive)	1.81 (inactive)	1.01 (inactive)	-0.147 (inactive)	-0.472	0.374
C=CC[C@H](OC(=O)Nc1ccc(SC)cc1)c1ccc(O)c2ccccc12	-1.26	-16.6 (active)	-6.71 (inactive)	-6.87 (inactive)	1.44 (inactive)	-20.3 (active)	-0.146 (inactive)	-0.772 (inactive)	-5.02	0.104
OCCCC1=CC(c2ccc(CN3CCCC3)cc2)N(Cc2cc3c(cc2Br)OCO3)CC1 (stereo not given)	0.195	-0.538 (inactive)	0.163 (inactive)	0.198 (inactive)	0.485 (inactive)	0.622 (inactive)	0.243 (inactive)	0.149 (inactive)	-0.343	-0.0513
C=CCN1Cc2ccccc2[C@@H]2OC(c3ccc(OCCCO)cc3)=N[C@]2(CC=C)C1=O	0.151	-1.94 (inactive)	0.0504 (inactive)	-0.0817 (inactive)	0.314 (inactive)	-0.0316 (inactive)	0.997 (inactive)	0.64 (inactive)	-0.747	0.247
CCCCC(O)C1C=CC2C(=O)N(C)C(=O)C2N1N(c1ccccc1)c1ccccc1 (stereo not given)	-0.682	0.512 (inactive)	-1.65 (inactive)	-0.226 (inactive)	1.26 (inactive)	0.46 (inactive)	-0.447 (inactive)	-0.251 (inactive)	-1.05	0.001
COc1ccc([Si](C)(C)[C@@H]2[C@@H](CCO)O[C@]3(C(=O)N(Cc4cccc(NC(=O)[C@H](C)O)c4)c4ccccc43)[C@H]2C)cc1	-5.97	0.728 (inactive)	-9.06 (active)	0.554 (inactive)	1.25 (inactive)	4.9 (inactive)	0.0065 (inactive)	-0.811 (inactive)	-6.22	0.0479
C[N+](C)(C)CCCC[C@@H]1NC(=O)[C@@H]2C[C@H](C(=O)NCCCCCCN)[C@H](c3cccc(OCCO)c3)N2C1=O	-0.418	-0.22 (inactive)	-0.0181 (inactive)	0.441 (inactive)	-0.117 (inactive)	-0.0966 (inactive)	0.342 (inactive)	0.743 (inactive)	-1.3	0.215
CCOC(=O)C[C@H]1[C@H](OC(=O)Cc2ccc3c(c2)OCO3)[C@@H](NC(=O)c2ccc3ccccc3n2)c2cc(OCCCO)ccc2N1C(=O)c1ccccc1	0.374	-0.407 (inactive)	-1.51 (inactive)	-0.32 (inactive)	-0.325 (inactive)	0.946 (inactive)	-0.247 (inactive)	0.208 (inactive)	-0.139	0.134
CO[C@H]1O[C@H](CO)[C@@H](OC(=O)CCc2ccccc2)[C@@H]2OC(=O)[C@@H](Cc3ccccc3)C/C=C/C[C@H](Cc3ccccc3)C(=O)O[C@@H]12	0.195	-0.559 (inactive)	-0.887 (inactive)	-1.53 (inactive)	-0.661 (inactive)	0.532 (inactive)	1.06 (inactive)	1.79 (inactive)	0.943	0.913
Cc1ccc(S[C@]2(C(=O)NC(C)C)CC(=O)N(Cc3cc(C(F)(F)F)cc(C(F)(F)F)c3)[C@@H]2c2ccc(CO)cc2)cc1	-0.489	-1.33 (inactive)	0.528 (inactive)	-1.06 (inactive)	0.31 (inactive)	-0.656 (inactive)	-0.0813 (inactive)	-0.229 (inactive)	0.483	-0.0125
CC(C)c1ccc(NN2C(C(O)c3ccc(C#N)cc3)C=CC3C(=O)N(c4ccccc4)C(=O)C32)cc1 (stereo not given)	-2	-1.67 (inactive)	-1.26 (inactive)	-0.0438 (inactive)	1.94 (inactive)	1.15 (inactive)	-0.526 (inactive)	-0.926 (inactive)	-1.48	-0.152
COC(=O)C(CC#Cc1ccc2c(c1)[C@]1(C(=O)N2)[C@H](c2ccc(O)cc2)N2[C@H](c3ccccc3)[C@H](c3ccccc3)OC(=O)[C@H]2[C@@H]1C(=O)NC[C@H](O)c1ccccc1)C(=O)OC	-0.0495	0.677 (inactive)	-0.275 (inactive)	-3.93 (inactive)	0.87 (inactive)	0.379 (inactive)	0.062 (inactive)	-0.138 (inactive)	-1.37	-0.0013
COc1ccc(CCNC(=O)[C@@]2(c3ccc([N+](=O)[O-])cc3)CC(=O)N(C3CCCCC3)[C@@H]2c2ccc(CO)cc2)cc1	0.159	-0.0229 (inactive)	-0.881 (inactive)	0.395 (inactive)	-0.342 (inactive)	1.14 (inactive)	0.914 (inactive)	0.686 (inactive)	0.556	-0.0333
C[C@@H]1NC(=O)[C@@H](Cc2ccccc2)NC(=O)[C@@]23C(=O)N[C@@H](Cc4ccccc4)C2[C@H](C)[C@@]2(C)O[C@H]2C3/C=C/C/C=C\CNC1=O (stereo not given in full)	-1.2	0.318 (inactive)	0.0992 (inactive)	0.0303 (inactive)	0.413 (inactive)	0.652 (inactive)	-0.811 (inactive)	-0.863 (inactive)	0.329	-0.0138
COCCOC(=O)N1C(=O)[C@@]2(c3cc(C#CCC(C(=O)OC)C(=O)OC)ccc31)[C@H](c1ccc(OCCO)cc1)N1[C@H](c3ccccc3)[C@H](c3ccccc3)OC(=O)[C@H]1[C@@H]2C(=O)N1CCc2cc(OC)c(OC)cc2C1	0.125	2.56 (inactive)	0.26 (inactive)	-0.523 (inactive)	2.25 (inactive)	3.32 (inactive)	0.301 (inactive)	0.294 (inactive)	0.504	0.112
